Assay results published in PubChem BioAssay.
Calls of active or inactive are those of the source. Unless noted, no rule for the calls is given here.

Tests used:
[1] = test system: Wnt5a (protein binding on small-molecule microarray); test: small molecules binding Wnt5a protein – biophysical, small-molecule microarray, 635/667 nm fluorescence, primary screen (AID 1142); conditions: 635 nm fluorescence, higher = more signal;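 also: fluorescence read at 667 nm with signal to noise per printed feature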
[2] = ATP-based viability of Huh7 replicon cells – cell-based, CellTiter-Glo luminescence, basal, 48 h, cytotoxicity control for HCV replication inhibitor project, primary screen (AID 1143); conditions: higher = more signal, called active from +8 up or from −8 down;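 also: Huh7 hepatoma cells carrying a hepatitis C replication reporter with no stimulus; test concentration not given here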
[3] = Pseudomonas biofilm growth suppression – PAO1 strain, BacTiter-Glo luminescence, LB-PBS, primary screen (AID 1144); conditions: P. aeruginosa PAO1 biofilm, 12 h, higher = more signal
[4] = basal CRE-LacZ reporter activity in PC12 – cell-based, unstimulated, primary screen (AID 1145); conditions: no forskolin, luminescence, 4.5 h, higher = more signal, called active from +8 up or from −8 down
[5] = forskolin-driven CRE-LacZ activity in PC12 – cell-based, CRE-LacZ reporter, forskolin-stimulated, primary screen (AID 1146); conditions: luminescence, 4.5 h, higher = more signal, called active from +8 up or from −8 down;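 also: PC12 cells with 6xCRE LacZ reporter stimulated by forskolin 10 µM; beta-galactosidase reporter signal reflecting CREB driven transcription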
[6] = target: Streptavidin (Streptomyces avidinii) (UniProt P22629); test: compounds binding control protein streptavidin – biophysical, small-molecule microarray, 635/667 nm fluorescence, artefact control for SMM compound annotation, primary screen (AID 1147); conditions: higher = more signal;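 also: signal reflects streptavidin binding to arrayed compounds as a control protein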
Sequence of Streptavidin (Streptomyces avidinii) (P22629 whole entry, looked up): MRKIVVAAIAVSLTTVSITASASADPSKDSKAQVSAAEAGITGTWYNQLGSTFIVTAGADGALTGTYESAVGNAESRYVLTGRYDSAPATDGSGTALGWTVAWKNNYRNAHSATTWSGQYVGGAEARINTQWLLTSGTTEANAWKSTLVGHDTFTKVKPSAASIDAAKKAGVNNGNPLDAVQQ

[7] = probe aInhba binding on compound microarray – biochemical, small-molecule microarray, 635/667 nm fluorescence, primary screen (AID 1148); conditions: higher = more signal;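 also: score merges 667nm spot fluorescence with signal-to-noise for antibody binding to printed compounds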
[8] = target: Torsin-1A (Homo sapiens) (UniProt O14656); test: TOR1A wild-type binding on microarray – cell lysate, small-molecule microarray, lysate, 635/667 nm, primary screen (AID 1149); conditions: COS7 hTOR1A-WT lysate, 635 nm fluorescence, higher = more signal
Sequence of Torsin-1A (Homo sapiens) (O14656 whole entry, looked up): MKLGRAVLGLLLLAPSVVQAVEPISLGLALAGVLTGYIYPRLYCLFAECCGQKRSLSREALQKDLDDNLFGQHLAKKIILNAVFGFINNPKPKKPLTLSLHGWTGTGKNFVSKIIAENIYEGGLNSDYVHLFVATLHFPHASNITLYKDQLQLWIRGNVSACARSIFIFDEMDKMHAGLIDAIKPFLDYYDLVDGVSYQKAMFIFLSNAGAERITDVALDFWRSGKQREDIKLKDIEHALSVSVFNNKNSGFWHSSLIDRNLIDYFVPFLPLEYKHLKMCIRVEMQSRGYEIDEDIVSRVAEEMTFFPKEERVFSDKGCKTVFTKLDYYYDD

[9] = target: Torsin-1A (Homo sapiens) (UniProt O14656); test: torsin A mutant lysate binding on microarrays – cell lysate, small-molecule microarray, COS7 lysate, 635/667 nm fluorescence, primary screen (AID 1150); conditions: COS7 hTOR1A mutant lysate, 635 nm fluorescence, higher = more signal;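 also: score pools 667 nm emission and signal to noise measuring lysate protein binding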
[10] = test system: Sonic hedgehog protein (Shh); test: Sonic hedgehog microarray binding compounds – biochemical, small-molecule microarray, 635/667 nm fluorescence, primary screen (AID 1151); conditions: 635 nm fluorescence, higher = more signal;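 also: Shh protein binding to compounds spotted on small-molecule microarray slides; score combines spot fluorescence intensity with signal-to-noise across triplicate slides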

Structure (SMILES) | composite z-score [1] | z-score [2] | z-score [3] | z-score [4] | z-score [5] | composite z-score [6] | composite z-score [7] | composite z-score [8] | composite z-score [9] | composite z-score [10]
C=CCN1C(=O)[C@]2(O[C@H](CCn3cc([C@H](O)c4ccccc4)nn3)[C@@H]([Si](C)(C)c3ccc(OC)cc3)[C@@H]2C)c2cc(N3CCC3=O)ccc21 | 0.979 | -4.37 (inactive) | -0.549 (inactive) | 2.37 (inactive) | -0.229 (inactive) | -0.0806 | 0.481 | 0.279 | 0.398 | 2.08
COC(=O)[C@@]1(Cc2ccccc2)N=C(c2ccc(OCCCO)cc2)O[C@H]1c1ccccc1 | 0.912 | -4.45 (inactive) | 0.35 (inactive) | 1.45 (inactive) | -2.12 (inactive) | -0.369 | 0.0816 | 0.348 | 1.74 | -0.0883
CN(C)CCCC[C@@H]1NC(=O)[C@@H]2C[C@H](C(=O)NCCCCCCN)[C@H](c3cccc(OCCO)c3)N2C1=O | 0.017 | -0.96 (inactive) | 0.168 (inactive) | 0.139 (inactive) | -0.347 (inactive) | 2.1 | 0.831 | 1.17 | 1.99 | 0.68
CC1(C)[C@@H]2CC(C(O)C3C=CC4C(=O)N(Cc5ccccc5)C(=O)C4N3n3cnnc3)=C[C@H]1C2 (stereo not given in full) | 0.253 | -0.346 (inactive) | 0.132 (inactive) | -0.126 (inactive) | 0.34 (inactive) | 0.512 | -0.0375 | 1.49 | 1.33 | 0.414
CCOC(=O)C[C@H]1[C@H](OC(=O)c2ccc(-c3ccccc3)cc2)[C@@H](NC(=O)Cc2ccc(OC)cc2)c2cc(OCCCO)ccc2N1C(=O)c1ccccc1 | 0.118 | -1.02 (inactive) | 0.338 (inactive) | -0.505 (inactive) | -0.15 (inactive) | -0.0322 | -0.0645 | -0.36 | 0.023 | 0.265
CN(C)CCCCCCNC(=O)[C@H]1C[C@H]2C(=O)N3CCC[C@H]3C(=O)N2[C@H]1c1ccc(O)cc1 | 0.899 | -0.865 (inactive) | 0.332 (inactive) | -0.268 (inactive) | -0.933 (inactive) | 0.192 | 0.019 | 1.95 | -0.118 | 2.04
O=C1O[C@@H](c2ccccc2)[C@@H](c2ccccc2)N2[C@@H](c3ccccc3OCCO)[C@]3(C(=O)Nc4ccc(C#CC5=CCCCC5)cc43)[C@@H](C(=O)N3CCCCCCC3)[C@H]12 | 2.24 | -4.53 (inactive) | 0.189 (inactive) | -0.203 (inactive) | 0.188 (inactive) | 3.51 | 2.23 | 2.81 | 2.9 | 1.22
NC(=O)NCC#Cc1ccc2c(c1)[C@]1(C(=O)N2)[C@H](c2ccc(O)cc2)N2[C@H](c3ccccc3)[C@H](c3ccccc3)OC(=O)[C@H]2[C@@H]1C(=O)O | -0.763 | 0.0192 (inactive) | -0.248 (inactive) | 0.895 (inactive) | -0.226 (inactive) | -0.256 | -0.299 | -1.13 | -0.914 | -0.453
CCC(CC)C(O)C1C=CC2C(=O)NC(=O)C2N1Nc1ccccn1 (stereo not given) | -0.108 | 1.06 (inactive) | -0.515 (inactive) | 0.246 (inactive) | 0.783 (inactive) | -0.12 | -0.016 | 0.147 | 0.317 | 0.186
C=CCNC(=O)[C@@H]1[C@H]2C(=O)O[C@H](c3ccccc3)[C@H](c3ccccc3)N2[C@H](c2ccc(O)cc2)[C@@]12C(=O)Nc1ccc(C#CCNC(N)=O)cc12 | -0.525 | -0.0804 (inactive) | -0.233 (inactive) | 1.21 (inactive) | -0.434 (inactive) | -0.325 | -0.339 | -0.138 | 0.121 | 0.316
COc1cc2c(cc1OC)CN(C(=O)[C@@H]1[C@H]3C(=O)O[C@H](c4ccccc4)[C@H](c4ccccc4)N3[C@H](c3ccc(O)cc3)[C@@]13C(=O)Nc1ccccc13)CC2 | 0.33 | -4.24 (inactive) | -1.07 (inactive) | 0.685 (inactive) | -0.0307 (inactive) | 0.523 | 0.121 | 1.05 | 0.341 | 1.33
C=C(CCCC)C(=O)CC[C@@H](OC(=O)c1ccccc1-c1ccccc1C(=O)O)c1ccc(OCCO)cc1 | 0.27 | 0.142 (inactive) | -0.385 (inactive) | -0.336 (inactive) | 1.8 (inactive) | -0.074 | -0.128 | 0.803 | 0.427 | 0.586
O=C1C2C=CC(C(O)Cc3ccccc3)N(n3cnnc3)C2C(=O)N1Cc1ccccc1 (stereo not given) | 0.0769 | 0.0633 (inactive) | 0.0973 (inactive) | -0.0696 (inactive) | -0.413 (inactive) | 0.0646 | -0.0118 | -0.0992 | 1.05 | -0.373
COCCOC(=O)N1C(=O)[C@@]2(c3cc(C#CCC(C(=O)OC)C(=O)OC)ccc31)[C@H](C(=O)Nc1nc3ccccc3s1)[C@H]1C(=O)O[C@H](c3ccccc3)[C@H](c3ccccc3)N1[C@@H]2c1ccccc1OCCO | 0.346 | -3.81 (inactive) | -1.12 (inactive) | -0.141 (inactive) | 0.401 (inactive) | 0.487 | 0.0711 | 0.776 | 0.456 | 1.13
